# Results reported in the supplement of paper PMC8728848.
# About 410 targets per protein were measured; listed, in parts, are those with the strongest signals and a random draw of the rest.
# B1: Flo10 (Saccharomyces cerevisiae), P36170 (protein)
# chain: MPVAARYIFLTGLFLLSVANVALGTTEACLPAGEKKNGMTINFYQYSLKDSSTYSNPSYMAYGYADAEKLGSVSGQTKLSIDYSIPCNGASDTCACSDDDATEYSASQVVPVKRGVKLCSDNTTLSSKTEKRENDDCDQGAAYWSSDLFGFYTTPTNVTVEMTGYFLPPKTGTYTFGFATVDDSAILSVGGNVAFECCKQEQPPITSTDFTINGIKPWNADAPTDIKGSTYMYAGYYYPIKIVYSNAVSWGTLPVSVVLPDGTEVNDDFEGYVFSFDDNATQAHCSVPNPAEHARTCVSSATSSWSSSEVCTECTETESTSYVTPYVTSSSWSSSEVCTECTETESTSTSTPYVTSSSSSSSEVCTECTETESTSYVTPYVSSSTAAANYTSSFSSSSEVCTECTETESTSTSTPYVTSSSWSSSEVCTECTETESTSYVTPYVSSSTAAANYTSSFSSSSEVCTECTETESTSTSTPYVTSSSSSSSEVCTECTETESTSYVTPYVSSSTAAANYTSSFSSSSEVCTECTETESTSTSTPYVTSSSWSSSEVCTECTETESTSYVTPYVSSSTAAANYTSSFSSSSEVCTECTETESTSTSTPYATSSTGTATSFTASTSNTMTSLVQTDTTVSFSLSSTVSEHTNAPTSSVESNASTFISSNKGSVKSYVTSSIHSITPMYPSNQTVTSSSVVSTPITSESSESSASVTILPSTITSEFKPSTMKTKVVSISSSPTNLITSYDTTSKDSTVGSSTSSVSLISSISLPSSYSASSEQIFHSSIVSSNGQALTSFSSTKVSSSESSESHRTSPTTSSESGIKSSGVEIESTSTSSFSFHETSTASTSVQISSQFVTPSSPISTVAPRSTGLNSQTESTNSSKETMSSENSASVMPSSSATSPKTGKVTSDETSSGFSRDRTTVYRMTSETPSTNEQTTLITVSSCESNSCSNTVSSAVVSTATTTINGITTEYTTWCPLSATELTTVSKLESEEKTTLITVTSCESGVCSETASPAIVSTATATVNDVVTVYSTWSPQATNKLAVSSDIENSASKASFVSEAAETKSISRNNNFVPTSGTTSIETHTTTTSNASENSDNVSASEAVSSKSVTNPVLISVSQQPRGTPASSMIGSSTASLEMSSYLGIANHLLTNSGISIFIASLLLAIV
# Experiments:
# Experiment in all cases: glycan array binding signal (z-score within array); higher = stronger binding
# Details in all cases: glycan notation: IUPAC condensed, linker removed
# [1] = target: Fuc(a1-2)Gal(b1-3)GalNAc(a1-3)[Fuc(a1-2)]Gal(b1-4)Glc
# Outline: (§1)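 The binding signal is a Z-score computed within each array and averaged over linkers. Arrays of the same protein sequence at different concentrations or buffers were also averaged together. Data originate from 3228 arrays in the Consortium for Functional Glycomics database, kept only where the protein sequence was available.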
# [2] = target: Fuc(a1-2)Gal(b1-3)GalNAc(a1-3)[Fuc(a1-2)]Gal(b1-4)GlcNAc
# Outline: as §1
# [3] = target: Fuc(a1-2)Gal(b1-4)[Fuc(a1-3)]GlcNAc(b1-2)Man(a1-3)[Fuc(a1-2)Gal(b1-4)[Fuc(a1-3)]GlcNAc(b1-2)Man(a1-6)]Man(b1-4)GlcNAc(b1-4)GlcNAc
# Outline: as §1
# [4] = target: Fuc(a1-2)Gal6S(b1-4)GlcNAc
# Outline: as §1
# [5] = target: Fuc(a1-2)[Gal(a1-3)]Gal
# Outline: as §1
# [6] = target: Fuc(a1-2)[GalNAc(a1-3)]Gal(b1-3)GalNAc(a1-3)[Fuc(a1-2)]Gal(b1-4)GlcNAc
# Outline: as §1
# [7] = target: Fuc(a1-2)[GalNAc(a1-3)]Gal(b1-3)GlcNAc
# Outline: as §1
# [8] = target: Fuc(a1-2)[GalNAc(a1-3)]Gal(b1-4)GlcNAc(b1-2)Man(a1-3)[Fuc(a1-2)[GalNAc(a1-3)]Gal(b1-4)GlcNAc(b1-2)Man(a1-6)]Man(b1-4)GlcNAc(b1-4)GlcNAc
# Outline: as §1
# [9] = target: Fuc(a1-2)[GalNAc(a1-3)]Gal(b1-4)GlcNAc(b1-3)Gal(b1-4)GlcNAc
# Outline: as §1
# [10] = target: Fuc(a1-2)[GalNAc(a1-3)]Gal(b1-4)GlcNAc(b1-3)Gal(b1-4)GlcNAc(b1-3)Gal(b1-4)GlcNAc
# Outline: as §1
# [11] = target: Fuc(a1-2)[GalNAc(a1-4)]Gal(b1-4)GlcNAc
# Outline: as §1
# [12] = target: Gal(a1-2)Gal
# Outline: as §1
# [13] = target: Gal(a1-3)Gal(b1-4)GlcNAc(b1-3)GalNAc
# Outline: as §1
# [14] = target: Gal(b1-3)GalNAc(a1-3)[Fuc(a1-2)]Gal(b1-4)Glc
# Outline: as §1
# [15] = target: Gal(b1-3)GalNAc(b1-4)[Neu5Ac(a2-3)]Gal(b1-4)Glc
# Outline: as §1
# [16] = target: Gal(b1-3)GlcNAc(a1-6)Gal(b1-4)GlcNAc
# Outline: as §1
# [17] = target: Gal(b1-3)GlcNAc(b1-3)Gal(b1-3)GlcNAc
# Outline: as §1
# [18] = target: Gal(b1-3)GlcNAc(b1-3)Gal(b1-4)GlcNAc
# Outline: as §1
# [19] = target: Gal(b1-4)GlcNAc(b1-2)Man(a1-6)[GlcNAc(b1-2)Man(a1-3)]Man(b1-4)GlcNAc(b1-4)GlcNAc
# Outline: as §1
# [20] = target: Gal3S(b1-4)[Fuc(a1-3)]Glc6S
# Outline: as §1
# [21] = target: GalNAc(a1-3)GalNAc
# Outline: as §1
# [22] = target: GalNAc(a1-3)GalNAc(a1-3)Gal(a1-4)Gal(b1-4)GlcNAc
# Outline: as §1
# [23] = target: Glc(a1-4)Glc
# Outline: as §1
# [24] = target: GlcNAc(b1-2)Gal(b1-3)GalNAc
# Outline: as §1
# [25] = target: GlcNAc(b1-2)Man(a1-3)[GlcNAc(b1-2)Man(a1-6)]Man(b1-4)GlcNAc(b1-4)GlcNAc
# Outline: as §1
# [26] = target: GlcNAc(b1-3)Gal(b1-4)GlcNAc
# Outline: as §1
# [27] = target: GlcNAc(b1-4)Gal(b1-4)GlcNAc
# Outline: as §1
# [28] = target: Kdn(a2-3)Gal(b1-3)GalNAc
# Outline: as §1
# [29] = target: Kdn(a2-3)Gal(b1-4)GlcNAc
# Outline: as §1
# [30] = target: Man(a1-2)Man(a1-6)[Man(a1-3)]Man(a1-6)[Man(a1-2)Man(a1-2)Man(a1-3)]Man(b1-4)GlcNAc(b1-4)GlcNAc
# Outline: as §1
binder,measurement,setting,value
B1,glycan array binding signal (z-score),[1],-0.704
same,glycan array binding signal (z-score),[2],0.044
same,glycan array binding signal (z-score),[3],-0.165
same,glycan array binding signal (z-score),[4],0.331
same,glycan array binding signal (z-score),[5],-0.579
same,glycan array binding signal (z-score),[6],1.12
same,glycan array binding signal (z-score),[7],-0.144
same,glycan array binding signal (z-score),[8],3.27
same,glycan array binding signal (z-score),[9],4.78
same,glycan array binding signal (z-score),[10],5.34
same,glycan array binding signal (z-score),[11],-0.76
same,glycan array binding signal (z-score),[12],3.67
same,glycan array binding signal (z-score),[13],-0.351
same,glycan array binding signal (z-score),[14],3.64
same,glycan array binding signal (z-score),[15],0.092
same,glycan array binding signal (z-score),[16],0.52
same,glycan array binding signal (z-score),[17],3.58
same,glycan array binding signal (z-score),[18],0.23
same,glycan array binding signal (z-score),[19],0.034
same,glycan array binding signal (z-score),[20],-0.042
same,glycan array binding signal (z-score),[21],0.641
same,glycan array binding signal (z-score),[22],1.74
same,glycan array binding signal (z-score),[23],-0.77
same,glycan array binding signal (z-score),[24],-0.768
same,glycan array binding signal (z-score),[25],-0.394
same,glycan array binding signal (z-score),[26],-0.536
same,glycan array binding signal (z-score),[27],-0.716
same,glycan array binding signal (z-score),[28],0.113
same,glycan array binding signal (z-score),[29],-0.202
same,glycan array binding signal (z-score),[30],-0.712
